Screening data (PubChem)
The list is not random: actives were taken first. Their share in the collection is about 2.4%.
D2 PAM-1 = human D2 receptor positive allosteric modulation; P14416; DiscoveRx D2 beta-arrestin cells, luminescence, 90 min; 100% = 57 uM dopamine signal; potentiation, % (test concentration not listed); actives 0.23% (n = 360,000); AID 624464; in the data active = potentiation above about 50%; inconclusive = mostly about 30% to 49%
Target sequence (P14416 whole entry, looked up): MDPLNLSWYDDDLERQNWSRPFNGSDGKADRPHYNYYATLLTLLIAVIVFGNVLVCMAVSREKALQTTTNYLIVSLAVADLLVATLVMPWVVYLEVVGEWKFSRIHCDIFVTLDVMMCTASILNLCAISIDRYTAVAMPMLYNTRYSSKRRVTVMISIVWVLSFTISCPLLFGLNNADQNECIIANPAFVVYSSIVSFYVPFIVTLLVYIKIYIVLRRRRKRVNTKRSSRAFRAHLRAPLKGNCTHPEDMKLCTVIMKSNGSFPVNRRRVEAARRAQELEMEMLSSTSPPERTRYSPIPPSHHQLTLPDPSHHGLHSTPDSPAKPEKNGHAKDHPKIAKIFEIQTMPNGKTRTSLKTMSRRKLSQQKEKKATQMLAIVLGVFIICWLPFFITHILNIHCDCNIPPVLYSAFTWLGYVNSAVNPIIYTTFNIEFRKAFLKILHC
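PathHunter beta-arrestin assay in DiscoveRx D2 cells. Compounds were added with an EC20 of dopamine (50 nM final) for 90 min at 37 deg C. Luminescence was read 1 h after detection reagent, with 57 uM dopamine as the EC100 control.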
D2 PAM-2 = D2 dopamine receptor (human) potentiation | P14416 | HEK293 T-REx D2, calcium flux, EC20 dopamine potentiation | potentiation, % at 10 µM | actives 0.34% (n = 340,000);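 active = potentiation over 3 SD above the plate norm, cut at about 30% in these data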; note: 0% is about no effect
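Cells plated with tetracycline inducer and held overnight at 30 C; calcium dye loaded 30–90 min at room temperature; baseline taken, compound added and read 180 s; EC20 dopamine then added and read 180 s.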
D2 ag-1 = activates the human D2 dopamine receptor; actives 0.53% (n = 340,000); HEK293 T-REx D2 cells, calcium flux agonist mode; activation, % at 2 µM; P14416;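 active = activation over 3 SD above normal in the single-dose calcium agonist read, cut at about 30% in these data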; note: 0% is about no effect
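Tetracycline-induced HEK293 T-REx cells with force-coupled D2 receptor, plated overnight at 30 C, loaded with no-wash calcium dye. After a 10 s baseline, compound was pin-added and calcium flux read kinetically for 180 s; calcium rises flagged agonists.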
D2 ag-2 = agonists of human D2 dopamine receptor (beta-arrestin) | P14416 | DiscoveRx PathHunter D2 beta-arrestin, luminescence, 90 min; 100% = 57 uM dopamine signal | activation, % (no concentration beside the values) | actives 0.084% (n = 360,000) | AID 624465; in the data active = activation above about 40%; inconclusive = between about 15% and that limit
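DiscoveRx PathHunter D2 beta-arrestin cells (2,100/well) attached overnight, then compound-stimulated 90 min at 37 C in HBSS/10 mM HEPES/0.1% Tween-20 buffer; beta-galactosidase complementation read by luminescence after 1 h at ambient temperature. Dopamine 57 uM final (EC100) as control.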
D2 antag = antagonists of human D2 dopamine receptor. HEK293 TREx D2 cells, calcium flux, dopamine EC80. P14416. inhibition, % at 10 µM. actives 2% (n = 340,000); in the data active = inhibition above about 30%; inactive = below that, where a call was filed; note: 0% is about no effect
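Dopamine at EC80 is the agonist stimulus; test compounds precede it by 180 s. Calcium flux read kinetically in a force-coupled, inducible HEK293 T-REx D2 cell line.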
D3 ag = confirmation of human D3 dopamine receptor agonists, beta-arrestin; DiscoveRx D3 beta-arrestin cells, luminescence, 90 min; shares compounds with D2 ag-1; actives 4% (n = 2,300); Potency, µM (titrated, usually from 76.9 µM), without a hit: at the top dose activation, actives largely listed as activators;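 note: potency is the fitted concentration of half-maximal effect; 100% = dopamine control response; nearly all actives have a fitted effect of over 70% in size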
D2 ag-3 = activates human D2 dopamine receptor in D3 counterscreen; actives 5.9% (n = 2,300); AID 720507; shares compounds with D2 ag-1; DiscoveRx PathHunter D2 beta-arrestin, luminescence, 90 min; response scale: percent relative to full dopamine signal; Potency, µM (titrated, usually from 76.9 µM), inactives show at the top dose activation, most hits filed as activators; note: potency is the fitted concentration of half-maximal effect; % of control where 0% means no effect; nearly all actives have a fitted effect of over 70% in size
* marks the source's active call; other numbers are inactive results; ? = inconclusive; / = not tested or not shown. Unless noted, calls come from the whole dose curve; as a rule, active = well fitted activation curve with a large enough effect; inconclusive = small, poorly fitted or top-dose-only effect; inactive = flat fitted curve, though single readings scatter.

SMILES | D2 PAM-1 | D2 PAM-2 | D2 ag-1 | D2 ag-2 | D2 antag | D3 ag | D2 ag-3
CCOc1ccc(NC(=O)N2CCN(c3nnc(C)c4c(C)n(-c5ccccc5)nc34)CC2)cc1 | / | 21 | 0 | / | / | / | /
CSCCC(NS(=O)(=O)c1cccs1)C(=O)Nc1ccc(C)c(Cl)c1 (configuration not stated) | / | 15 | 0 | / | / | / | /
COc1ccc(-c2cn(Cc3ccc4c(c3)C(=O)c3ccccc3C4=O)nn2)cc1 | -1 | -1 | 1 | 3 | 13 | 40µM* | 35µM*
COc1ccc(-c2c(-c3cc(OC)cc(OC)c3)n(C)c3ccc(-c4ccc(S(N)(=O)=O)cc4)cc23)cc1 | -7 | -5 | 0 | -2 | -7 | -4% | 5%
Cn1ccc2ccc(C3=CC(=O)C[C@H](c4ccc(F)cc4)C3)cc21 | -5 | -12 | -1 | -3 | -10 | -5% | 1%
O=C(NC1CCCCC1)c1ccc(-n2cncn2)c([N+](=O)[O-])c1 | -1 | / | / | 0 | / | / | /
O=C(NCC1CCCO1)C(=Cc1cccc([N+](=O)[O-])c1)C(=O)NCC1CCCO1 (configuration not stated) | -3 | 8 | 1 | 3 | 1 | / | /
COc1ccccc1N1CCN(CC(C)N(C(=O)C2CCCCC2)c2ccccn2)CC1 (configuration not stated) | -13 | -23 | 40* | -1 | 82* | -21% | -2%
COc1ccc(/C(C)=N/NC(=O)c2nnn(-c3nonc3N)c2-c2cccs2)cc1 | -9 | 15 | 3 | -5 | -8 | 0% | -4%
COc1ccc(Nc2cc3n(c(=O)n2)CCc2cc(OC)c(OC)cc2-3)cc1 | -4 | 6 | 0 | 1 | -8 | / | /
COc1ccc(NC(=O)c2cn(CC(C)C)c(=O)c3cc(OC)c(OC)cc23)cc1Cl | / | -15 | 0 | / | / | / | /
CCOc1cc(S(=O)(=O)n2ccnc2C(C)C)ccc1Cl | / | -16 | 0 | / | / | / | /
O=C(CN1CCc2ccccc2C1)NC1CCCC1 | -8 | 9 | -2 | 1 | 14 | 2% | 4%
O=C(c1ccc(F)cc1)C1CCN(Cc2ccccc2F)CC1 | -20 | / | / | -7 | / | / | /
CCN(CC)C1=CC2=CC(=C(C#N)C#N)CCC2CC1 (configuration not stated) | -2 | -16 | 209* | 3 | 76* | -7% | 17%
Cc1ccc(Nc2nc(N)nc(CN3CCN(C)CC3)n2)cc1 | -17 | -8 | 0 | -1 | 18 | / | /
Cc1ncc([N+](=O)[O-])n1CC(=O)Nc1ccc2c(c1)OCO2 | 1 | 5 | 3 | -2 | 17 | / | /
CCc1ccc(CNC(=O)C2CCN(S(=O)(=O)N3CCC(C)CC3)CC2)cc1 | -4 | -13 | 0 | 4 | -30 | / | /
COc1ccc(/C=N/NC(=O)c2nnn(-c3nonc3N)c2-c2cccc(OC)c2)cc1 | 2 | 22 | 5 | 2 | 34* | 8% | -1%
COC(=O)c1cc(S(=O)(=O)N2CCC(c3ccccc3)C2)c[nH]1 (configuration not stated) | -7 | -25 | 0 | 1 | 13 | / | /
CCNC(=O)C(=O)Nc1ccc([N+](=O)[O-])cc1 | -10 | -9 | 25 | -1 | -23 | -1% | -1%
O=c1c2cccnc2[nH]c(=S)n1CCCN1CCN(c2ccccc2F)CC1 | -5 | -23 | 82* | ? | 116* | 8% | ?
CN1CCN(CCCNC(=O)c2cn(C)c3ccc(S(=O)(=O)N(C)C)cc3c2=O)CC1 | -4 | 8 | 1 | -1 | -12 | / | /
Cc1oc(-c2ccc(F)cc2F)nc1CN1CCN(C(=O)c2ccco2)CC1 | -11 | / | / | 0 | / | / | /
Cc1[nH]n(-c2ccccc2)c(=O)c1C1(C(F)(F)F)C(=O)N(c2ccc(F)cc2)C2=C1C(=O)CC(C)(C)C2 (configuration not stated) | -15 | -10 | 5 | 1 | 11 | 12% | -6%
SMILES | D2 PAM-1 | D2 PAM-2 | D2 ag-1 | D2 ag-2 | D2 antag | D3 ag | D2 ag-3
O=C(CN1CCN(c2ccccn2)CC1)Nc1ccc(F)cc1 | -7 | 6 | 0 | 11 | 6 | / | /
O=C(NCCNC1CCC(c2ccccc2)CC1)c1cccs1 (configuration not stated) | -18 | -11 | 50* | -2 | 48* | -5% | -3%
CCOc1ccc(-c2cn3c(n2)sc2cc(C(=O)NCCc4ccc(OC)c(OC)c4)ccc23)cc1 | / | -1 | / | / | / | / | /
OC(CSc1ccccc1Cl)CN1CCN(c2ccccc2F)CC1 (configuration not stated) | 20 | -17 | 63* | ? | 74* | 45µM* | ?
Cc1ccc(NC(=O)N2CCc3cc(S(=O)(=O)N4CCC(C)CC4)ccc32)cc1C | / | -4 | 0 | / | / | / | /
Cc1nn2c(C)c(C(=O)NCc3ccco3)cnc2c1-c1ccccc1 | / | 0 | 1 | / | / | / | /
CCN(C(=O)COC(=O)c1cccc(S(=O)(=O)N2CCOCC2)c1)C1CCS(=O)(=O)C1 (configuration not stated) | 13 | -4 | 0 | -6 | -12 | / | /
Cc1ccsc1/C=N/N=C/c1sccc1C | 3 | 13 | 2 | 2 | 12 | / | /
C=C(C)CN1C(=O)C(=O)N(CC(=C)C)C1=O | -5 | -12 | 90* | -4 | -17 | -8% | -3%
COc1ccccc1N1CCN(C(=O)CN2C(=O)c3ccccc3S2(=O)=O)CC1 | -9 | -13 | 0 | -1 | 15 | / | /
CC1(c2ccc(OC(F)F)cc2)NC(=O)N(CC(=O)Nc2cccnc2Cl)C1=O (configuration not stated) | 3 | 11 | 12 | -8 | 1 | -6% | -1%
COc1cc(NC(=O)C2=C(C)Nc3nnnn3C2c2ccc(SC)cc2)c(OC)cc1Cl (configuration not stated) | / | / | 0 | / | / | / | /
CC(=C/c1ccccc1)/C=N/NC(=O)c1ccc2nc[nH]c2c1 | -24 | -25 | 1 | -1 | -6 | / | /
COc1cccc(-c2c(C(=O)N/N=C(\C)c3cccs3)nnn2-c2nonc2N)c1 | -6 | -2 | 37* | -2 | 3 | -8% | -4%
O=C(CNc1ccccc1)N/N=C/c1ccc2c(c1)OCCO2 | 6 | -3 | 0 | 2 | 0 | / | /
COc1ccc(N/C(N)=N/c2nc(C)cc(C)n2)cc1 | -5 | / | / | -2 | / | / | /
O=C(CN1C(=O)C(=O)c2ccccc21)c1ccccc1 | -5 | -4 | -2 | -17 | 3 | / | /
COc1ccc(OC)c(N2C(=O)CC(Cc3ccc(Cl)cc3)C2=O)c1 (configuration not stated) | -13 | 29 | 1 | -2 | -22 | / | /
